# Positions count from the first letter of the chain named.
# Tests used:
# Experiment in all cases: PBM; 200 nM protein, PBS
# Conditions in all cases: dsDNA, one strand shown
# SHOX [1] = biological target: SHOX (Homo sapiens, UniProt O15266 103-189)
# PAX4 [2] = biological target: T1, PAX4 (Homo sapiens, UniProt O43316 9-242, R200K)
# T1 sequence: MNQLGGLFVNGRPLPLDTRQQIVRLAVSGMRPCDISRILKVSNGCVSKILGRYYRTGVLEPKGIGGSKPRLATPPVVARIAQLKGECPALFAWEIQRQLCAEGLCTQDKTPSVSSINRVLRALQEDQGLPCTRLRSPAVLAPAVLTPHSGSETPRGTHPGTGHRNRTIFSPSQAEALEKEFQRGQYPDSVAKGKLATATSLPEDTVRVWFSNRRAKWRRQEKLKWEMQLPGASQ
# PAX4 [3] = biological target: T2, PAX4 (Homo sapiens, UniProt O43316 9-242)
# T2 sequence: T1 sequence with K192R
# PAX4 [4] = biological target: T3, PAX4 (Homo sapiens, UniProt O43316 9-242, R200Q)
# T3 sequence: T1 sequence with K192Q
# SHOX [5] = biological target: SHOX (Homo sapiens, UniProt O15266 103-189, R173C)
# Chain of SHOX (Homo sapiens, UniProt O15266 103-189, R173C) (O15266 103-189 R173C): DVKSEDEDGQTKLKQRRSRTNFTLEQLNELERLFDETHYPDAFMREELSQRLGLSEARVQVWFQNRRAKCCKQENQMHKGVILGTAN
# PAX4 [6] = biological target: T4, PAX4 (Homo sapiens, UniProt O43316 9-242, F177V)
# T4 sequence: T1 sequence with F169V, K192R
# PAX4 [7] = biological target: T5, PAX4 (Homo sapiens, UniProt O43316 9-242, F177Y)
# T5 sequence: T1 sequence with F169Y, K192R
# PAX4 [8] = biological target: T6, PAX4 (Homo sapiens, UniProt O43316 9-242, R227W)
# T6 sequence: T1 sequence with K192R, R219W
# ALX4 [9] = biological target: ALX4 (Homo sapiens, UniProt Q9H161 200-286)
# Chain of ALX4 (Homo sapiens, UniProt Q9H161 200-286) (Q9H161 200-286): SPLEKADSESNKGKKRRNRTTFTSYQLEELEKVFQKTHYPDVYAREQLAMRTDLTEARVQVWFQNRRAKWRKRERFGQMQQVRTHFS
# PRRX1 [10] = biological target: PRRX1 (Homo sapiens, UniProt P54821 80-166, F113S)
# Chain of PRRX1 (Homo sapiens, UniProt P54821 80-166, F113S) (P54821 80-166 F113S): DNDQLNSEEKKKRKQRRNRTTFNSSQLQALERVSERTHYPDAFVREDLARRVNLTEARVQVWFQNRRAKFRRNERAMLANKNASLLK
# ALX4 [11] = biological target: ALX4 (Homo sapiens, UniProt Q9H161 200-286, Q225E)
# Chain of ALX4 (Homo sapiens, UniProt Q9H161 200-286, Q225E) (Q9H161 200-286 Q225E): as the sequence (Q9H161 200-286) above, with Q26E counted along it
# ALX1 [12] = biological target: ALX1 (Homo sapiens, UniProt Q15699 118-204, L144V)
# Chain of ALX1 (Homo sapiens, UniProt Q15699 118-204, L144V) (Q15699 118-204 L144V): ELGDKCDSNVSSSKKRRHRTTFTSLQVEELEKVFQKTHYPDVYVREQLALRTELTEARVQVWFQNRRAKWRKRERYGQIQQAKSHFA
# ALX3 [13] = biological target: ALX3 (Homo sapiens, UniProt O95076 139-225, N203Q)
# Chain of ALX3 (Homo sapiens, UniProt O95076 139-225, N203Q) (O95076 139-225 N203Q): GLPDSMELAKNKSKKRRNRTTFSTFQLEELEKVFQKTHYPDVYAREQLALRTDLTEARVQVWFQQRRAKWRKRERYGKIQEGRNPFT
# ALX1 [14] = biological target: ALX1 (Homo sapiens, UniProt Q15699 118-204, L144R)
# Chain of ALX1 (Homo sapiens, UniProt Q15699 118-204, L144R) (Q15699 118-204 L144R): as the sequence (Q15699 118-204 L144V) above, with V27R counted along it
# ALX3 [15] = biological target: ALX3 (Homo sapiens, UniProt O95076 139-225)
# Chain of ALX3 (Homo sapiens, UniProt O95076 139-225) (O95076 139-225): as the sequence (O95076 139-225 N203Q) above, with Q65N counted along it
# PROP1 [16] = biological target: PROP1 (Homo sapiens, UniProt O75360 56-141)
# Chain of PROP1 (Homo sapiens, UniProt O75360 56-141) (O75360 56-141): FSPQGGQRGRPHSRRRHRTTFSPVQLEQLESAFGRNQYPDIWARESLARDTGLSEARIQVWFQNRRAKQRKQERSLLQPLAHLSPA
# PROP1 [17] = biological target: PROP1 (Homo sapiens, UniProt O75360 56-141, R99H)
# Chain of PROP1 (Homo sapiens, UniProt O75360 56-141, R99H) (O75360 56-141 R99H): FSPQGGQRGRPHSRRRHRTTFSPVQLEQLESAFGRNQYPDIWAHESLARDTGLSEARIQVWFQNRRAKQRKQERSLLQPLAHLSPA
# ALX3 [18] = biological target: ALX3 (Homo sapiens, UniProt O95076 139-225, L168Q)
# Chain of ALX3 (Homo sapiens, UniProt O95076 139-225, L168Q) (O95076 139-225 L168Q): as the sequence (O95076 139-225 N203Q) above, with L30Q, Q65N counted along it
# ALX3 [19] = biological target: ALX3 (Homo sapiens, UniProt O95076 139-225, L168V)
# Chain of ALX3 (Homo sapiens, UniProt O95076 139-225, L168V) (O95076 139-225 L168V): as the sequence (O95076 139-225 N203Q) above, with L30V, Q65N counted along it
# PROP1 [20] = biological target: PROP1 (Homo sapiens, UniProt O75360 56-141, F88S)
# Chain of PROP1 (Homo sapiens, UniProt O75360 56-141, F88S) (O75360 56-141 F88S): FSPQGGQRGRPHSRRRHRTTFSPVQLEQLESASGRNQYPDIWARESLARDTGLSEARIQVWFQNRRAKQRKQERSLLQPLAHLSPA
# ALX1 [21] = biological target: ALX1 (Homo sapiens, UniProt Q15699 118-204)
# Chain of ALX1 (Homo sapiens, UniProt Q15699 118-204) (Q15699 118-204): as the sequence (Q15699 118-204 L144V) above, with V27L counted along it
# ALX3 [22] = biological target: ALX3 (Homo sapiens, UniProt O95076 139-225, N203S)
# Chain of ALX3 (Homo sapiens, UniProt O95076 139-225, N203S) (O95076 139-225 N203S): as the sequence (O95076 139-225 N203Q) above, with Q65S counted along it
# PRRX1 [23] = biological target: PRRX1 (Homo sapiens, UniProt P54821 80-166)
# Chain of PRRX1 (Homo sapiens, UniProt P54821 80-166) (P54821 80-166): as the sequence (P54821 80-166 F113S) above, with S34F counted along it
# MSX2 [24] = biological target: MSX2 (Homo sapiens, UniProt P35548 130-214, R199I)
# Chain of MSX2 (Homo sapiens, UniProt P35548 130-214, R199I) (P35548 130-214 R199I): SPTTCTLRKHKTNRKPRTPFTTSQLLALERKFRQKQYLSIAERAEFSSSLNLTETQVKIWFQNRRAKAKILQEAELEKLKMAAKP
# MSX2 [25] = biological target: MSX2 (Homo sapiens, UniProt P35548 130-214)
# Chain of MSX2 (Homo sapiens, UniProt P35548 130-214) (P35548 130-214): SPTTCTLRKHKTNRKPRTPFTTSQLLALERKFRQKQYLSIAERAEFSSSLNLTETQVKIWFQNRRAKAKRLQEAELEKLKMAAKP
# MSX2 [26] = biological target: MSX2 (Homo sapiens, UniProt P35548 130-214, F161Y)
# Chain of MSX2 (Homo sapiens, UniProt P35548 130-214, F161Y) (P35548 130-214 F161Y): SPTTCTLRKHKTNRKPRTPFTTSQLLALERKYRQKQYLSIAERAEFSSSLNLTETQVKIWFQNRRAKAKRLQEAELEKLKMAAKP
# HOXD13 [27] = biological target: HOXD13 (Homo sapiens, UniProt P35453 263-343, T313R)
# Chain of HOXD13 (Homo sapiens, UniProt P35453 263-343, T313R) (P35453 263-343 T313R): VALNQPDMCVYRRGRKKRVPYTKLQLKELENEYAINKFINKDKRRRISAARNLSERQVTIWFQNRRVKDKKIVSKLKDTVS
# HOXD13 [28] = biological target: HOXD13 (Homo sapiens, UniProt P35453 263-343)
# Chain of HOXD13 (Homo sapiens, UniProt P35453 263-343) (P35453 263-343): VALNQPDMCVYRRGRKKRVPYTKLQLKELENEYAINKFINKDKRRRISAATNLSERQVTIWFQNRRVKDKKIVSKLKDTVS
# HOXD13 [29] = biological target: HOXD13 (Homo sapiens, UniProt P35453 263-343, T313A)
# Chain of HOXD13 (Homo sapiens, UniProt P35453 263-343, T313A) (P35453 263-343 T313A): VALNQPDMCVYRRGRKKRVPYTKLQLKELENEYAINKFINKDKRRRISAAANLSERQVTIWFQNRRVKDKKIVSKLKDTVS
# Chain of SHOX (Homo sapiens, UniProt O15266 103-189) (O15266 103-189): as the sequence (O15266 103-189 R173C) above, with C71R counted along it
sequence,measurement,setting,value
CGCCTCCC,binding signal,SHOX [1],"7 upbm affinity estimate (log intensity, higher = more binding, comparable within an allelic series)"
same,binding signal,PAX4 [2],"9.2 upbm affinity estimate (log intensity, higher = more binding, comparable within an allelic series)"
same,binding signal,PAX4 [3],"9.23 upbm affinity estimate (log intensity, higher = more binding, comparable within an allelic series)"
same,binding signal,PAX4 [4],"9.17 upbm affinity estimate (log intensity, higher = more binding, comparable within an allelic series)"
same,binding signal,SHOX [5],"6.98 upbm affinity estimate (log intensity, higher = more binding, comparable within an allelic series)"
same,binding signal,PAX4 [6],"9.03 upbm affinity estimate (log intensity, higher = more binding, comparable within an allelic series)"
same,binding signal,PAX4 [7],"9.1 upbm affinity estimate (log intensity, higher = more binding, comparable within an allelic series)"
same,binding signal,PAX4 [8],"9.17 upbm affinity estimate (log intensity, higher = more binding, comparable within an allelic series)"
CTAATTTA,binding signal,SHOX [1],"11.5 upbm affinity estimate (log intensity, higher = more binding, comparable within an allelic series)"
same,binding signal,ALX4 [9],"13.7 upbm affinity estimate (log intensity, higher = more binding, comparable within an allelic series)"
same,binding signal,PAX4 [2],"11.7 upbm affinity estimate (log intensity, higher = more binding, comparable within an allelic series)"
same,binding signal,PRRX1 [10],"11.1 upbm affinity estimate (log intensity, higher = more binding, comparable within an allelic series)"
same,binding signal,PAX4 [3],"12.3 upbm affinity estimate (log intensity, higher = more binding, comparable within an allelic series)"
same,binding signal,ALX4 [11],"12.6 upbm affinity estimate (log intensity, higher = more binding, comparable within an allelic series)"
same,binding signal,ALX1 [12],"11.4 upbm affinity estimate (log intensity, higher = more binding, comparable within an allelic series)"
same,binding signal,ALX3 [13],"8.44 upbm affinity estimate (log intensity, higher = more binding, comparable within an allelic series)"
same,binding signal,PAX4 [4],"11.9 upbm affinity estimate (log intensity, higher = more binding, comparable within an allelic series)"
same,binding signal,SHOX [5],"9.2 upbm affinity estimate (log intensity, higher = more binding, comparable within an allelic series)"
same,binding signal,ALX1 [14],"11.1 upbm affinity estimate (log intensity, higher = more binding, comparable within an allelic series)"
same,binding signal,PAX4 [6],"10.6 upbm affinity estimate (log intensity, higher = more binding, comparable within an allelic series)"
same,binding signal,ALX3 [15],"12.3 upbm affinity estimate (log intensity, higher = more binding, comparable within an allelic series)"
same,binding signal,PAX4 [7],"11 upbm affinity estimate (log intensity, higher = more binding, comparable within an allelic series)"
same,binding signal,PROP1 [16],"11 upbm affinity estimate (log intensity, higher = more binding, comparable within an allelic series)"
same,binding signal,PROP1 [17],"10.8 upbm affinity estimate (log intensity, higher = more binding, comparable within an allelic series)"
same,binding signal,ALX3 [18],"10.2 upbm affinity estimate (log intensity, higher = more binding, comparable within an allelic series)"
same,binding signal,ALX3 [19],"9.6 upbm affinity estimate (log intensity, higher = more binding, comparable within an allelic series)"
same,binding signal,PROP1 [20],"7.64 upbm affinity estimate (log intensity, higher = more binding, comparable within an allelic series)"
same,binding signal,PAX4 [8],"11 upbm affinity estimate (log intensity, higher = more binding, comparable within an allelic series)"
same,binding signal,ALX1 [21],"12.1 upbm affinity estimate (log intensity, higher = more binding, comparable within an allelic series)"
same,binding signal,ALX3 [22],"8.54 upbm affinity estimate (log intensity, higher = more binding, comparable within an allelic series)"
same,binding signal,PRRX1 [23],"13.3 upbm affinity estimate (log intensity, higher = more binding, comparable within an allelic series)"
GCGCCAGC,binding signal,SHOX [1],"7.13 upbm affinity estimate (log intensity, higher = more binding, comparable within an allelic series)"
same,binding signal,MSX2 [24],"9.22 upbm affinity estimate (log intensity, higher = more binding, comparable within an allelic series)"
same,binding signal,SHOX [5],"6.97 upbm affinity estimate (log intensity, higher = more binding, comparable within an allelic series)"
same,binding signal,MSX2 [25],"9.48 upbm affinity estimate (log intensity, higher = more binding, comparable within an allelic series)"
same,binding signal,MSX2 [26],"9.39 upbm affinity estimate (log intensity, higher = more binding, comparable within an allelic series)"
GCATTACC,binding signal,SHOX [1],"8.63 upbm affinity estimate (log intensity, higher = more binding, comparable within an allelic series)"
same,binding signal,SHOX [5],"7.62 upbm affinity estimate (log intensity, higher = more binding, comparable within an allelic series)"
CCCGGGGC,binding signal,SHOX [1],"7.23 upbm affinity estimate (log intensity, higher = more binding, comparable within an allelic series)"
same,binding signal,SHOX [5],"7.07 upbm affinity estimate (log intensity, higher = more binding, comparable within an allelic series)"
CCGTGGCC,binding signal,SHOX [1],"7.18 upbm affinity estimate (log intensity, higher = more binding, comparable within an allelic series)"
same,binding signal,SHOX [5],"7.22 upbm affinity estimate (log intensity, higher = more binding, comparable within an allelic series)"
CCGCGCCA,binding signal,SHOX [1],"7.12 upbm affinity estimate (log intensity, higher = more binding, comparable within an allelic series)"
same,binding signal,SHOX [5],"7.11 upbm affinity estimate (log intensity, higher = more binding, comparable within an allelic series)"
CCTGAGAG,binding signal,SHOX [1],"7.19 upbm affinity estimate (log intensity, higher = more binding, comparable within an allelic series)"
same,binding signal,SHOX [5],"7.25 upbm affinity estimate (log intensity, higher = more binding, comparable within an allelic series)"
AGCCACCG,binding signal,SHOX [1],"7.07 upbm affinity estimate (log intensity, higher = more binding, comparable within an allelic series)"
same,binding signal,HOXD13 [27],"9.53 upbm affinity estimate (log intensity, higher = more binding, comparable within an allelic series)"
same,binding signal,SHOX [5],"7.05 upbm affinity estimate (log intensity, higher = more binding, comparable within an allelic series)"
same,binding signal,HOXD13 [28],"9.56 upbm affinity estimate (log intensity, higher = more binding, comparable within an allelic series)"
same,binding signal,HOXD13 [29],"9.66 upbm affinity estimate (log intensity, higher = more binding, comparable within an allelic series)"
